According to PubChem BioAssay (NCATS):
Several values for one entry are separate records, joined by “and”; a condition that tells them apart may be missing. Equal values may be shown once. Unmarked numbers belong to inactive results. Calls come from the whole dose curve. Residues, ends and D or L forms follow the SMILES beside them.

Biological target: Glucocorticoid receptor (Homo sapiens) (UniProt P04150)
Assay: GR-EFC Redistribution (AID 451)
Details: CHO-K1 GR-EFC translocation, beta-gal luminescence, 2 h
Text: NIH Molecular Libraries Screening Centers Network [MLSCN]
NIH Chemical Genomics Center [NCGC]
The glucocorticoid receptor (GR) is a cytoplasmic receptor that belongs to the nuclear receptor family of ligand-dependent transcription factors. Upon glucocorticoid binding to its receptor, the glucocorticoid-GR complex translocates into the nucleus, where it binds as a dimer to specific DNA sequences (glucocorticoid response elements), enhancing or suppressing transcription of a wide variety of glucocorticoid-responsive genes. In addition to their important roles in normal physiology and metabolism, glucocorticoids are administered exogenously as treatments for a wide variety of allergic, autoimmune, and neoplastic conditions. Identification of compounds that modulate aspects of GR signalling would be useful in dissecting glucocorticoid response pathways as well as developing GR modulators with more targeted clinical effects.
Traditionally, GR modulators have been identified using receptor binding or direct transactivation assays. However, assays for glucocorticoid-dependent nuclear translocation can also be used to screen for compounds affecting GR signaling.
Immunocytochemical staining has been used to assay for GR translocation, but is not suitable for high throughout screening due to the multiple reagent addition and wash steps required. Recently, a novel cell-based GR assay in Enzyme Fragment Complementation (EFC) format was developed by DiscoveRx (Fremont, CA). The assay uses EFC of b-galactosidase (b-gal) as an indicator of GR-translocation in engineered CHO-K1 biosensor cells. The enzyme acceptor (EA) fragment of b-gal resides in the nucleus , as designed through the use of a proprietary set of sequence additions and modifications. The small peptide enzyme donor (ED) fragment of b-gal is fused directly to the C-terminus of GR, and is localized in the cytoplasm is the absence of receptor signaling. Upon binding to a GR ligand, the complex translocates to the nucleus, where intact enzyme activity is restored by complementation and b-gal activity is detected. We optimized this GR-EFC assay in homogenous 1536-well plate assay format for high throughput screening.
NCGC Assay Protocol Summary:
CHO-K1 cells stably expressing NLS-enzyme acceptor fragment (EA) of b-gal and GR-enzyme donor (ED) fragment of b-gal were maintained in F12 medium (Invitrogen, Carlsbad, CA) at 37 Celsius degrees under a humidified atmosphere containing 5% CO2 and 95% air. The medium contained 10% FBS, 2 mM L-glutamine, 50 U/ml penicillin 50 ug/ml streptomycin, and 250 ug/ml hygromycin and 500 ug/ml G418 (Invitrogen).
GR-translocation was measured beta-gal enzyme activity using the PathHunter Detection Kit containing cell membrane permeablizing reagent and beta-gal substrate (DiscoveRx, Fremont, CA). All compounds were screened as titrations from 0.6 nM to 46 uM final concentration. The assay was performed in 1536-well format as follows:
5 uL cell suspension (1,000 cells)/well
Incubation at 37 Celsius degrees for two hours
1.25 uL 1X detection buffer from the kit supplied by DiscoveRx
Incubation at room temperature for one hour
Read plate in luminescence mode in ViewLux plate reader (PerkinElmer)
Keywords: NIH Roadmap, MLSCN, MLI, MLSMR, GR-EFC, GREFC, qHTS, NCGC
Potency is the fitted concentration of half-maximal effect.

Glucocorticoid receptor (Homo sapiens), sequence (P04150 whole entry, looked up): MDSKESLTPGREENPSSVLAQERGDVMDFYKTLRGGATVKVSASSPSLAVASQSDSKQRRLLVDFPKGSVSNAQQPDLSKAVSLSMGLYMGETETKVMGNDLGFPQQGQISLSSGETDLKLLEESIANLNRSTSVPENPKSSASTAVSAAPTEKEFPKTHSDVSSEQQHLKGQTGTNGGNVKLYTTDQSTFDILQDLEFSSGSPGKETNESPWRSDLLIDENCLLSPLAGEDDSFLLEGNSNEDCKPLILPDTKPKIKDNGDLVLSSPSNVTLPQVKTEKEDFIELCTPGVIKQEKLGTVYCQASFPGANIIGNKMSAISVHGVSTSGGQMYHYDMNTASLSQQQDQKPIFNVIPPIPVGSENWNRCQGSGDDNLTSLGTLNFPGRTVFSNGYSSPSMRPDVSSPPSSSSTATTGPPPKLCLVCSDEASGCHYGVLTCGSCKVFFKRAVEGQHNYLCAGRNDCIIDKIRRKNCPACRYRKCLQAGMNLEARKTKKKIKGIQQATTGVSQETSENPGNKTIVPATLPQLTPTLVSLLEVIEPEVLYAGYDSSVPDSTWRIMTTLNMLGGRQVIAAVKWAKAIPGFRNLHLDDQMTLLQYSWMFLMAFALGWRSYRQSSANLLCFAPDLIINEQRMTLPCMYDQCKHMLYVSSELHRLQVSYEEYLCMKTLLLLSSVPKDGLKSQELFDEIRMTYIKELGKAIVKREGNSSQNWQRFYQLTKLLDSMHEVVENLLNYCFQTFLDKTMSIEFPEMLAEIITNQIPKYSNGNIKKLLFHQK

Structure (SMILES)	Potency
CCNC(=O)[C@H]1O[C@H](n2cnc3c(N)nc(NCCc4ccc(CCC(=O)O)cc4)nc32)[C@@H](O)[C@@H]1O	> 46 µM
NCCOB(c1ccccc1)c1ccccc1	> 46 µM
CS(=O)(=O)Nc1c(O)ccc2c1CCC[C@H]2C1=NCCN1	> 46 µM
O=C(O)COc1ccc(OCCNC[C@@H](O)COc2ccccc2)cc1	> 46 µM
COc1ccc(NC(=O)c2ccc(-c3ccc(-c4noc(C)n4)cc3C)cc2)cc1OCCN(C)C	> 46 µM
CC(C)=CCC/C(C)=C/CC/C(C)=C/CSc1ccccc1C(=O)O	> 46 µM
COc1ccccc1CC(=N)N1C[C@@H]2C(=O)CCC(c3ccccc3)(c3ccccc3)[C@@H]2C1	> 46 µM
CC(C)C[C@H]1C(=O)N2CCC[C@@H]2[C@]2(O)O[C@](NC(=O)[C@@H]3C=C4c5cccc6[nH]c(Br)c(c56)C[C@H]4N(C)C3)(C(C)C)C(=O)N12	> 46 µM
COc1ccc(-c2nc(C(=O)N3CCN(C)CC3)sc2-c2ccc(OC)cc2)cc1	> 46 µM
C[C@@H](/C=C\c1cccc(Oc2ccc(F)cc2)c1)N(O)C(N)=O	> 46 µM
Cc1cc(Cn2cnc3c2C[C@@H](C(=O)O)N(C(=O)C(c2ccccc2)c2ccccc2)C3)ccc1N(C)C	> 46 µM
CC(C)Oc1cccc(-n2c(CCc3c[nH]c4ccc(Br)cc34)nc3ccccc3c2=O)c1	> 46 µM
CCCCCCCCCCCCC/C=C\[C@@H](O)[C@H](CO)NC(C)=O	> 46 µM
COC(=O)c1c(-c2cc(OC)c(OC)c(OC)c2)c2ccnc(OCc3ncccn3)c2c(=O)n1Cc1ccnc(C)c1	> 46 µM
NC1(C(=O)O)CCC1	> 46 µM
C[C@H](N)C(=O)O	> 46 µM
S=C(Nc1ccccc1)Nc1nccs1	> 46 µM
C=C[C@H](N)CCC(=O)O	> 46 µM and > 20.6 µM
CC(C)NC[C@@H](O)COc1ccc(CCOCC2CC2)cc1	> 46 µM and > 20.6 µM
OC[C@H]1O[C@H](n2cnc3c(NC4CCCC4)nc(Cl)nc32)[C@@H](O)[C@@H]1O	> 46 µM

Structure (SMILES)	Potency
C[C@@H](NCc1cc(Br)cc2[nH]c(=O)c(=O)[nH]c12)P(=O)(O)O	> 46 µM
O=C1C(c2ccccn2)=[N+]([O-])c2ccccc21	> 46 µM
CCNCCCNCCCCNCCCNCC	> 46 µM
C[C@@H]1Nc2ccc(Cl)cc2S(=O)(=O)N1	> 46 µM
CCC(C)(C)N=C(NC#N)Nc1cccnc1	> 46 µM
CC[N+](CC)(CC)CC	> 46 µM
CC(=O)NCC(=O)N[C@H](CCC(=O)O)C(=O)O (HELM PEPTIDE1{[ac].G.[dE]}$$$$V2.0)	> 46 µM
CCCN(C/C=C\I)[C@@H]1CCc2cccc(O)c2C1	> 46 µM
C[C@H](NC[C@H](O)CP(=O)(O)Cc1ccccc1)c1ccc(Cl)c(Cl)c1	> 46 µM
C=CCN1CCc2cc(O)c(O)cc2[C@H](c2ccccc2)C1	> 46 µM
COc1cc2c(cc1C(F)(F)F)N(C(=O)Nc1cc(F)cc(-c3cccnc3)c1)CC2	> 46 µM
C[C@@](N)(C(=O)O)c1ccc(S(=O)(=O)O)cc1	> 46 µM
CCCCCCCCCC(=O)O[C@H](CC(=O)O)C[N+](C)(C)C	> 46 µM
O=C1CC[C@H](N2C(=O)c3ccccc3C2=O)C(=O)N1	> 46 µM and > 20.6 µM
N[C@@](C(=O)O)(c1ccc(P(=O)(O)O)cc1)C1CC1	> 46 µM
N[C@@H](C(=O)O)[C@H](CC(=O)O)c1ccc(Cl)cc1	> 46 µM
O=C(O)[C@H]1CCCNC1	> 46 µM
C[C@](N)(C(=O)O)c1ccc(-c2nn[nH]n2)cc1	> 46 µM
O=C(c1ccc(F)cc1)C1CCN(CCCCc2ccccc2)CC1	> 46 µM
CC(=O)N[C@@H](C(=O)O)C(C)(C)SN=O	> 46 µM
